# Data reported in PubChem BioAssay (NCATS).
# Several values for one entry are separate records, joined by “and”; a condition that tells them apart may be missing. Equal values may be shown once. Records with an inconclusive call do not appear. Activity calls are given as the source filed them. Unless noted, calls come from the whole dose curve; as a rule, active = well fitted curve in the direction sought with a large enough effect; inconclusive = small, poorly fitted or top-dose-only effect, or another doubt; inactive = no such curve, though single readings can be large; an effect the other way counts as inactive or inconclusive.
# What was measured:
# [1] = target: Mitogen-activated protein kinase 10 (Mus musculus) (UniProt Q61831); assay: JNK3 AlphaScreen Assay (AID 530; active = well fitted curve in either direction with a large enough effect, not every such curve was filed as active;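 note: kinase came from lysate of stimulated human HepG2 cells; signal reports phosphorylation of biotinylated GST-cJun 1-79 at Ser73 with 10 µM ATP; % is set by controls: 0 for no effect and ±100 for the full control effect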); conditions: JNK3 lysate, c-Jun phosphorylation; series mostly up to 57.1 µM
# Procedure, shortened: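 qHTS format: compounds tested as titrations against IL-1beta/TNF-alpha-activated HepG2 lysate JNK3 with biotin-GST-cJun substrate and 10 uM ATP at room temperature. Loss of anti-phospho-cJun AlphaScreen signal indicates inhibition.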
# [2] = target: Cytochrome P450 3A4 (Homo sapiens) (UniProt P08684); assay: qHTS Assay for Inhibitors and Substrates of Cytochrome P450 3A4 (AID 884); conditions: recombinant CYP3A4, Luciferin-PPXE luminescence; series mostly up to 57.1 µM; note: nearly all actives have a fitted effect of over 50% in size; note: potency is the fitted concentration of half-maximal effect; for activity change, negative = inhibition: % is set by controls: 0 for no effect and ±100 for the full control effect
# Procedure, shortened: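 20 nM human CYP3A4 with 25 uM Luciferin-PPXE (at KM) in 200 mM KPO4, preincubated 10 min with compound; NADPH regeneration started a 60 min RT reaction. Luciferin detected by luminescence, normalized to 57 uM ketoconazole as full inhibition.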
# [3] = target: Cytochrome P450 3A4 (Homo sapiens) (UniProt P08684); assay: qHTS Assay for Activators of Cytochrome P450 3A4 (AID 885); conditions: recombinant CYP3A4, Luciferin-PPXE luminescence, 60 min; series mostly up to 57.1 µM; note: nearly all actives have a fitted effect of over 65% in size; note: potency is the fitted concentration of half-maximal effect
# Procedure, shortened: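 Signal was normalized against complete inhibition by 57 uM ketoconazole. The reaction used 20nM CYP3A4 with 25uM Luciferin-PPXE, 10-min compound preincubation and a 60-min NADPH-supported step at RT.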
# [4] = Confirmation and Secondary Assay for Modulators of Hemoglobin Beta Chain Splicing at IVS2 654 locus (AID 910); conditions: HeLa EGFP-654 splicing reporter, GFP fluorescence, 48 h; series mostly up to 46.1 µM;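 note: HeLa cells stably carrying EGFP split by mutant beta-globin IVS2-654 intron; % of control where 0% means no effect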
# Procedure, shortened: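 HeLa cells stably expressing EGFP interrupted by β-globin IVS2-654 intron, seeded overnight in Opti-MEM/2% FCS, then treated 2 days at 37 °C. Restored splicing read as total peak GFP intensity per well by laser scanning cytometry (488 nm excitation, 500–520 nm emission); 500 nM antisense PNA as control.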
# [5] = Confirmation and Secondary Assay for Modulators of Hemoglobin Beta Chain Splicing at IVS2 705 locus (AID 930); conditions: HeLa EGFP-705 splicing reporter, GFP fluorescence, 48 h; series mostly up to 46.1 µM;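 note: HeLa cells stably expressing the EGFP-705 splicing reporter; GFP fluorescence per well restored by corrected splicing of the IVS2-705 intron in EGFP; % of control where 0% means no effect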
# Procedure, shortened: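 Secondary splice-site specificity test uses HeLa expressing CMV-driven EGFP interrupted by IVS2-705; cells were treated 2 days at 37C with 500 nM antisense PNA as positive control.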
# [6] = qHTS Assay for Lipid Storage Modulators (AID 1519; calls by dose curve); conditions: Drosophila S3 cells, BODIPY lipid droplet/cell ratio, laser cytometry, cells loaded with oleic acid
# Procedure, shortened: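 Cells seeded at 5,000 per well were treated with compounds over a concentration series and loaded with oleic acid (400 uM, as added). Lipid droplet fluorescence (488 nm excitation, 500-530 nm channel) was read by laser-scanning cytometry and normalized to 20 uM Triacsin C.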
# [7] = target: Ubiquitin carboxyl-terminal hydrolase 1 (Homo sapiens) (UniProt O94782); assay: Inhibitors of USP1/UAF1: Pilot qHTS (AID 504865); conditions: purified USP1/UAF1, Ub-rhodamine cleavage fluorescence; series mostly up to 114 µM;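 note: rhodamine fluorescence freed from ubiquitin-rhodamine substrate followed over time; top concentration of the series differs between compounds; % is set by controls: 0 for no effect and ±100 for the full control effect; nearly all actives have a fitted effect of over 35% in size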
# Procedure, shortened: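 Kinetic fluorescence assay: 1nM USP1/UAF1, 15 min compound preincubation, then 150nM Ub-Rho; 480/540 nm.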
# [8] = system: HIV-1 nucleocapsid protein NCp7 (binding to TG oligonucleotide); assay: HIV Nucleocapsid (AID 346; call rule not given here;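 note: potency is the fitted concentration of half-maximal effect; potency is for inhibitors that block NC binding and lower polarization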); conditions: HIV-1 NC / fluorescein-TGTGTGTG probe, fluorescence polarization
# Procedure, shortened: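 NCp7 100 nM + fluorescein TG4xF 10 nM; Hepes pH 7.5/250mM NaCl/1uM ZnCl2/0.004% PEG 20000; 1 hr RT; FP, 45 s exposure; oligo-only wells as negative control.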
# [9] = target: Lysosomal acid glucosylceramidase (Homo sapiens) (UniProt P04062); assay: Glucocerebrosidase-p2 (AID 348; in the data active = potency below about 10 µM; note: potency is the fitted concentration of half-maximal effect); conditions: purified GBA, blue fluorogenic substrate, 40 min
# Procedure, shortened: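 Compounds titrated from 0.6 nM upwards against 0.2 nM enzyme in pH 5.9 citric acid/KH2PO4, taurocholate, tween-20; blue fluorogenic substrate 80 uM, 40 min room temperature, stopped and read Ex 365/Em 440 for AC50.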
# [10] = target: Cytochrome P450 1A2 (Homo sapiens) (UniProt P05177); assay: p450-cyp1a2 (AID 410; calls by dose curve; note: potency is the fitted concentration of half-maximal effect;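 for activity change, negative = inhibition: -100% = full effect of reference inhibitor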); conditions: recombinant CYP1A2, luciferin-ME demethylation, luminescence; series mostly up to 25.6 µM
# Procedure, shortened: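 Inhibition was calculated relative to 57 uM furafylline (full inhibition). The reaction used human CYP1A2 at 20nM with Luciferin-ME at its Km, 100uM, driven by an NADPH-regenerating system for 60 min at room temperature.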
# [11] = target: Glucocorticoid receptor (Homo sapiens) (UniProt P04150); assay: GR-EFC Redistribution (AID 451; calls by dose curve; note: potency is the fitted concentration of half-maximal effect); conditions: CHO-K1 GR-EFC translocation, beta-gal luminescence, 2 h
# Procedure, shortened: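 CHO-K1 cells expressing nuclear EA and GR-ED fragments of b-gal; compounds titrated up to 46 uM final, 2 h at 37 C. GR nuclear translocation read as complemented b-gal luminescence after 1 h RT detection.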
# [12] = AP1 Signaling Pathway (AID 357; active = well fitted curve in either direction with a large enough effect, not every such curve was filed as active; note: % is set by controls: 0 for no effect and ±100 for the full control effect); conditions: ME-180 AP-1-bla reporter, EGF-induced, beta-lactamase ratio, 5 h; series mostly up to 17.2 µM
# Procedure, shortened: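 ME-180 cells with beta-lactamase reporter under AP-1 response element, stimulated with EC50 EGF; compounds tested in titration series, 5 h at 37 °C. CCF4 substrate added 2.5 h at room temperature; 460/530 nm emission ratio gave %activity and AC50.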
# [13] = target: 3',5'-cyclic-AMP phosphodiesterase 4B (Homo sapiens) (UniProt Q07343); assay: qHTS Assay for Inhibitors of PDE-IV (AID 607; active = well fitted activation curve with a large enough effect in the main read-out, with a control signal flat, not every such curve was filed as active; note: % of control where 0% means no effect); conditions: HEK293 ACTOne CNG channel cells, membrane potential fluorescence; series mostly up to 22.9 µM
# Procedure, shortened: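 Cell-based read-out of cAMP via a modified cyclic nucleotide-gated channel and membrane potential dye (535/590 nm) in HEK293 cells expressing PDE4 endogenously. Compounds tested up to 22.9 uM final; 100 uM RO 20-1724 reference.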
# [14] = Stat Signaling Pathway (AID 446; active = well fitted curve in either direction with a large enough effect, not every such curve was filed as active;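 note: ME-180 cervical cancer cells given 40 pM IL-6 alongside compound; SIE-controlled beta-lactamase reporter measured as 460/530 nm FRET emission ratio; % is set by controls: 0 for no effect and ±100 for the full control effect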); conditions: ME-180 SIE beta-lactamase reporter, IL-6 stimulated, 5 h; series mostly up to 17.2 µM
# Procedure, shortened: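 Reporter line: ME-180 cervical carcinoma, SIE-beta-lactamase. Treatment: compound with 40 pM IL-6, 5 hrs, 37 C, in low-serum OPTI-MEM with 10 mM HEPES pH 7.3. Detection: 460/530 nm fluorescence.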
# [15] = target: Cytochrome P450 2D6 (Homo sapiens) (UniProt P10635); assay: qHTS Assay for Inhibitors and Substrates of Cytochrome P450 2D6 (AID 891); conditions: recombinant CYP2D6, luciferin-ME EGE luminescence; series mostly up to 57.1 µM; note: potency is the fitted concentration of half-maximal effect; nearly all actives have a fitted effect of over 60% in size
# Procedure, shortened: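 Human CYP2D6 (5 nM) with 30 uM Luciferin-ME EGE (at Km) in 100 mM KPO4, compound preincubated 10 min, then NADPH regeneration system for 60 min at room temperature. Luciferin read by luminescence; normalized to 1.43 uM quinidine.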
# [16] = target: Glucocorticoid receptor (Homo sapiens) (UniProt P04150); assay: GR-GFP Redistribution (AID 450;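 active = compounds whose dose series gives a full or clear partial fitted curve of increased nuclear translocation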; note: potency is the fitted concentration of half-maximal effect); conditions: U2OS GR-GFP nuclear translocation, laser cytometry, 2 h
# [17] = measured here: cell count channel max response
# [18] = measured here: lipid channel max response
# Cytochrome P450 3A4 (Homo sapiens), sequence (P08684 whole entry, looked up): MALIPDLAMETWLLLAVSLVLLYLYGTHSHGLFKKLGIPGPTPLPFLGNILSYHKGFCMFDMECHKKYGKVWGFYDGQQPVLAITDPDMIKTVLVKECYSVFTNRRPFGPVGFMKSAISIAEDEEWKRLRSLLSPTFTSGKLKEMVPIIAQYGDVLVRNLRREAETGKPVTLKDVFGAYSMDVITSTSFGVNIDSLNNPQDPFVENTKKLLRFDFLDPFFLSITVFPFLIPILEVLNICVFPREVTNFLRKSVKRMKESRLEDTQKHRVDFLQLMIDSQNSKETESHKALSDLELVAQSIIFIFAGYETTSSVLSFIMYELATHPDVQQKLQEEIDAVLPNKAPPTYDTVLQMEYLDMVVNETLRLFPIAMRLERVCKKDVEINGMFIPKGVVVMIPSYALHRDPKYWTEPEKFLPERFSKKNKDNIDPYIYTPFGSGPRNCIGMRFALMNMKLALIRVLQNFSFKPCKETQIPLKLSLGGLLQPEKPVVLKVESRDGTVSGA
# Glucocorticoid receptor (Homo sapiens), sequence (P04150 whole entry, looked up, the tested form may be a part): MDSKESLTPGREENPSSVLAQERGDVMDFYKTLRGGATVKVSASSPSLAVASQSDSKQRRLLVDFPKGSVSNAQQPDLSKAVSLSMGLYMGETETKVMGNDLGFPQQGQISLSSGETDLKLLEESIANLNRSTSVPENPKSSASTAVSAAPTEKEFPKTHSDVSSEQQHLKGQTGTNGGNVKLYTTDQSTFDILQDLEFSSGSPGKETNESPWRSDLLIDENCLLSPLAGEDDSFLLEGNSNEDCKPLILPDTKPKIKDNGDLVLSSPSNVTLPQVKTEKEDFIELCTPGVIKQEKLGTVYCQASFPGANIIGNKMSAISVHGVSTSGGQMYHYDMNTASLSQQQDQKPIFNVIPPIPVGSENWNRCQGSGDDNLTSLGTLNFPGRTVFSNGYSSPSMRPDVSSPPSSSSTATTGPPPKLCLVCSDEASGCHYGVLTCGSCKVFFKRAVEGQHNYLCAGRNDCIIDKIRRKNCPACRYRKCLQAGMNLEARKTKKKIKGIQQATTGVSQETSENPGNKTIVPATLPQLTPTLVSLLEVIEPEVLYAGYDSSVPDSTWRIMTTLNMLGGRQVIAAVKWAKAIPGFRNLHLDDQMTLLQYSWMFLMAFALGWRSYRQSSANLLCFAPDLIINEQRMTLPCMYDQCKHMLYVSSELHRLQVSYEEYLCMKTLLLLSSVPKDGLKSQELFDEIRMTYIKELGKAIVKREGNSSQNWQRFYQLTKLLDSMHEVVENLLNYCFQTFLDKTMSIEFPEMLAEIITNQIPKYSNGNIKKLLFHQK
# Cytochrome P450 1A2 (Homo sapiens), sequence (P05177 whole entry, looked up): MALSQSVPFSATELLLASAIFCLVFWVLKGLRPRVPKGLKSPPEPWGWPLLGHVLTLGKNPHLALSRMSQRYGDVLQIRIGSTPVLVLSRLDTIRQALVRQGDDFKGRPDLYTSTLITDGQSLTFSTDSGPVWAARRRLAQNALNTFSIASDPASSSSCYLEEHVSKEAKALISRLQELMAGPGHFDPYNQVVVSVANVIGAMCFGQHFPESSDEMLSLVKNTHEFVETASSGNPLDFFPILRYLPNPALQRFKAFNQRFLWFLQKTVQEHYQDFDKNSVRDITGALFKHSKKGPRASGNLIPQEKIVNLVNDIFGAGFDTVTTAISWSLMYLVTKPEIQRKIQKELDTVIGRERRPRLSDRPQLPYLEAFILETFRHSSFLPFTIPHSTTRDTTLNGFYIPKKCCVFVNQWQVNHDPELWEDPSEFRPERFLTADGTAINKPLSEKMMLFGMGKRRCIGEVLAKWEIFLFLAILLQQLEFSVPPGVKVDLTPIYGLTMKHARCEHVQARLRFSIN
# Lysosomal acid glucosylceramidase (Homo sapiens), sequence (P04062 whole entry, looked up): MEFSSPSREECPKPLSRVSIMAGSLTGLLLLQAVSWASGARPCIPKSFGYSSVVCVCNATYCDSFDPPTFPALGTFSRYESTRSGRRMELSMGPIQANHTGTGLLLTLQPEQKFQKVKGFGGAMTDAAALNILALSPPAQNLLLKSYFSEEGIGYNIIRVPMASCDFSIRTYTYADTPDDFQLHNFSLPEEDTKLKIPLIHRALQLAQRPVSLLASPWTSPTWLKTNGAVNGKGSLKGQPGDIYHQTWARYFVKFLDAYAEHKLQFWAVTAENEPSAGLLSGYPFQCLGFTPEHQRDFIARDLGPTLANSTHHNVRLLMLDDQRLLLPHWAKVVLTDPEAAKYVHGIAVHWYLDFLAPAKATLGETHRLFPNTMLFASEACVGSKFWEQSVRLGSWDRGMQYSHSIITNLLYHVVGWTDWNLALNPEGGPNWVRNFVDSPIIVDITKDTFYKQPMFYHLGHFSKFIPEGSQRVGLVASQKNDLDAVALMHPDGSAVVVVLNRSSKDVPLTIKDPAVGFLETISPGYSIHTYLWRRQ
# Ubiquitin carboxyl-terminal hydrolase 1 (Homo sapiens), sequence (O94782 whole entry, looked up): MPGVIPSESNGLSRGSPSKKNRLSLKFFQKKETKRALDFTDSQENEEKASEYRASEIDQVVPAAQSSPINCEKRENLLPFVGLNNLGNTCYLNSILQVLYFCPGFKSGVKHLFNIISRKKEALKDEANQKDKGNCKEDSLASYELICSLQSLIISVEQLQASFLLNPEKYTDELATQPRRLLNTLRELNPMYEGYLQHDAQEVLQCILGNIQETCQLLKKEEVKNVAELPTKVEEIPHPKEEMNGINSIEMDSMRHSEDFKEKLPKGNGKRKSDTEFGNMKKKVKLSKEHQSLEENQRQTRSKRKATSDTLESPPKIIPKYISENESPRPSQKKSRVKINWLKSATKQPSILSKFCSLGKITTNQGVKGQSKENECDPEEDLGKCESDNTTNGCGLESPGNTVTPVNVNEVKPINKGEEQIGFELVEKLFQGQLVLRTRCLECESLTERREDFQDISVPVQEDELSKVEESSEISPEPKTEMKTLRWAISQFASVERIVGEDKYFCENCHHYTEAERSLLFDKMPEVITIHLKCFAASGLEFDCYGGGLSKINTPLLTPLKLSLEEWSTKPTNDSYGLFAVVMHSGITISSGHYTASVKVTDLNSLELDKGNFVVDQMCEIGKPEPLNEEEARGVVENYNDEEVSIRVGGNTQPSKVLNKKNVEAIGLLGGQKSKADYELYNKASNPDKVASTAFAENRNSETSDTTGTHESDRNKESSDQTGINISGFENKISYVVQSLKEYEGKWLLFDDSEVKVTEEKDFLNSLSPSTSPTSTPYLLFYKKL
# 3',5'-cyclic-AMP phosphodiesterase 4B (Homo sapiens), sequence (Q07343 whole entry, looked up): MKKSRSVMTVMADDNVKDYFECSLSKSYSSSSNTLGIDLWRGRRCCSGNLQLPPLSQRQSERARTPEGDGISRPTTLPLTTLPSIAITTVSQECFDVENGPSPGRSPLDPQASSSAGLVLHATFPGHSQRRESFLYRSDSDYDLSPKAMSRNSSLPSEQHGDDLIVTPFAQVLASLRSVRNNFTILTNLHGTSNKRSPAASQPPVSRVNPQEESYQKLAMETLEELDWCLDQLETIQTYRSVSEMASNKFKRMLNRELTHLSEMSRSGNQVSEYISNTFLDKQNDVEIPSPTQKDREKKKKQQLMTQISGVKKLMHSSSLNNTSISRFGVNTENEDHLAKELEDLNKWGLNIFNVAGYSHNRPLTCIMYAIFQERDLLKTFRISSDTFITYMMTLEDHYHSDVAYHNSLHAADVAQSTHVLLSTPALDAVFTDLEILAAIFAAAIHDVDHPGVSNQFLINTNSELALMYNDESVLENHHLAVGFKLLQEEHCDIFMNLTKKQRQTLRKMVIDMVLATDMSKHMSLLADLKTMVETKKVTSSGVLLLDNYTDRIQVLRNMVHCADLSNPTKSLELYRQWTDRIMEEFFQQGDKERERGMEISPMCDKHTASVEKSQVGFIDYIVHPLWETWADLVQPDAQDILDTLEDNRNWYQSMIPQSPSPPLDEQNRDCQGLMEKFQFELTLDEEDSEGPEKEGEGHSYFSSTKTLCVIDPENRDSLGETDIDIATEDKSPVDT
# Cytochrome P450 2D6 (Homo sapiens), sequence (P10635 whole entry, looked up): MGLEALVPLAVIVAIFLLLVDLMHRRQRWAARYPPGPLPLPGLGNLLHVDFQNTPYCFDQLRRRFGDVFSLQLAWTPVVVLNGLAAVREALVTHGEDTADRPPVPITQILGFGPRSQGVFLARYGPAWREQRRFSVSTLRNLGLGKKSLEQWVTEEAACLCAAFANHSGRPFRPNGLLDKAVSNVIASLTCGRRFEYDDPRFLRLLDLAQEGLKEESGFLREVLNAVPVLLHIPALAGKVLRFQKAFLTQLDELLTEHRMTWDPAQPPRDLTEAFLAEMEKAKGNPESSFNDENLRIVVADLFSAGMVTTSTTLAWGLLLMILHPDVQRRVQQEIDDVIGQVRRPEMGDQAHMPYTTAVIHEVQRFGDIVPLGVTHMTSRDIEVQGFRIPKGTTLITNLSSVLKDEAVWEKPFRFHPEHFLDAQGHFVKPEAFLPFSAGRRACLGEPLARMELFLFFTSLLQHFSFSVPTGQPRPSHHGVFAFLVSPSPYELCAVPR
smiles,measurement,setting,value
CCOCN(C(=O)CCl)c1c(C)cccc1CC,outcome,[1],inactive
same,Potency,[2],inactive
same,Potency,[3],15.8 µM (active)
same,Potency,[4],inactive
same,Potency,[5],inactive
same,"activity change, negative = inhibition",[6]; at 57.5 µM (top of the series),0.371% (inactive)
same,max response,[6]; [17],-6.11%
same,max response,[6]; [18],-5.22%
same,Potency,[7],inactive
O=C(Oc1ccccc1)N1CCC2(CCCN(C(c3ccccc3)c3ccccc3)C2)CC1,Potency,[8],> 20 µM (inactive)
same,Potency,[9],> 11.4 µM (inactive)
same,Potency,[10],inactive
same,Potency,[11],> 46 µM (inactive)
same,outcome,[1],inactive
same,"activity change, negative = inhibition",[6]; at 57.5 µM (top of the series),6.26% (inactive)
same,max response,[6]; [17],7.72%
same,max response,[6]; [18],16.7%
O=C(Oc1ccccc1)N1CCC2(CCCN(Cc3ccccc3)C2)CC1,Potency,[9],> 11.4 µM (inactive)
same,outcome,[12],inactive
same,Potency,[10],inactive
same,Potency,[11],> 46 µM (inactive)
same,outcome,[1],inactive
same,Potency,[13],inactive
same,Potency,[3],inactive
same,"activity change, negative = inhibition",[6]; at 57.5 µM (top of the series),2.57% (inactive)
same,max response,[6]; [17],0.129%
same,max response,[6]; [18],4.78%
CC(C)NC(=O)N1CCCC2(CCN(C(=O)Oc3ccccc3)CC2)C1,Potency,[8],> 20 µM (inactive)
same,Potency,[9],> 11.4 µM (inactive)
same,outcome,[12],inactive
same,Potency,[10],12.6 µM (active)
same,Potency,[11],> 46 µM (inactive)
same,outcome,[1],inactive
same,Potency,[13],inactive
same,Potency,[3],inactive
same,"activity change, negative = inhibition",[6]; at 57.5 µM (top of the series),6.21% (inactive)
same,max response,[6]; [17],27.7%
same,max response,[6]; [18],29.9%
O=C(Nc1ccccc1)N1CC[C@@]2(CCCN(C(=O)Oc3ccccc3)C2)C1,Potency,[9],> 11.4 µM (inactive)
same,outcome,[12],inactive
same,Potency,[10],15.8 µM (active)
same,outcome,[14],inactive
same,Potency,[11],> 46 µM (inactive)
same,outcome,[1],inactive
same,Potency,[3],inactive
same,"activity change, negative = inhibition",[6]; at 57.5 µM (top of the series),8.84% (inactive)
same,max response,[6]; [17],9%
same,max response,[6]; [18],23.4%
O=C(c1ccncc1)N1CCC2(CC1)CN(Cc1ccccc1)C2,Potency,[9],> 11.4 µM (inactive)
same,outcome,[12],inactive
same,Potency,[10],inactive
same,Potency,[11],> 46 µM (inactive)
same,outcome,[1],inactive
same,Potency,[3],inactive
same,Potency,[15],6.31 µM (active)
same,"activity change, negative = inhibition",[6]; at 57.5 µM (top of the series),-1.45% (inactive)
same,max response,[6]; [17],-4.26%
same,max response,[6]; [18],-4.05%
C/C=C/c1ccc2c(c1)OCO2,outcome,[1],inactive
same,Potency,[3],inactive
same,Potency,[4],inactive
same,Potency,[5],inactive
same,"activity change, negative = inhibition",[6]; at 57.5 µM (top of the series),7.07% (inactive)
same,max response,[6]; [17],10.4%
same,max response,[6]; [18],20.9%
C[N+]1([O-])[C@@H]2CC(OC(=O)[C@@H](CO)c3ccccc3)C[C@@H]1[C@H]1O[C@H]12 (stereo partly drawn),Potency,[9],> 11.4 µM (inactive)
same,outcome,[12],inactive
same,Potency,[10],inactive
same,outcome,[14],inactive
same,Potency,[16],> 20.6 µM (inactive) and > 46 µM (inactive)
same,Potency,[11],> 20.6 µM (inactive) and > 9.22 µM (inactive)
same,outcome,[1],inactive
same,"activity change, negative = inhibition",[6]; at 25.7 µM (top of the series),0.148% (inactive)
same,max response,[6]; [17],26%
same,max response,[6]; [18],27.4%
same,Potency,[7],inactive
O=S1OCC2C(CO1)C1(Cl)C(Cl)=C(Cl)C2(Cl)C1(Cl)Cl (stereo not drawn),outcome,[1],inactive
same,Potency,[3],inactive
same,Potency,[4],inactive
same,Potency,[5],inactive
same,"activity change, negative = inhibition",[6]; at 57.5 µM (top of the series),5.66% (inactive)
same,max response,[6]; [17],-0.733%
same,max response,[6]; [18],5.32%
same,Potency,[7],inactive
ClC1=C(Cl)C2(Cl)C3C4C=CC(C4)C3C1(Cl)C2(Cl)Cl (stereo not drawn),outcome,[1],inactive
same,Potency,[2],3.16 µM (active)
same,Potency,[3],inactive
same,Potency,[4],inactive
same,Potency,[5],inactive
same,"activity change, negative = inhibition",[6]; at 57.5 µM (top of the series),4.06% (inactive)
same,max response,[6]; [17],9.06%
same,max response,[6]; [18],23.4%
same,Potency,[7],inactive
